One assay deals with ARHGAP21. The experiment in a line: pooled miR-30 sensor sort-seq; sequence = guide strand. The conditions noted are these: shRNA.
Sequence TAAACTATCTAATCTTTCTTGT showed a sensor-assay potency score (higher = more potent) of 0.258.
Sequence TTTAGTATCATTGTGACACTGT showed a sensor-assay potency score (higher = more potent) of 0.875.
Turning to TTAAACTATCTAATCTTTCTTG, the sensor-assay potency score (higher = more potent) worked out at 0.206.
The same measure, in the same setting: the result for TAGACTTCCACTATCTGACTTG reads 0.173.
Take TTATTTTTTGAGACCTCGCAGG: the sensor-assay potency score (higher = more potent) is -0.693.
As for TTTCATTGCAAACACACACTGC, the sensor-assay potency score (higher = more potent) is -0.187.
TATCTGACTTGAATCTAGCTGA came in with a sensor-assay potency score (higher = more potent) of 0.41.
TTCTATTGGATAACAAATCTAC: the sensor-assay potency score (higher = more potent) was -0.588.
In the case of TTGTATATCAATATCAGCCATT, the sensor-assay potency score (higher = more potent) is -0.872.
Still for that read-out and setting: the figure for TAAATCTGAAGTACCAGCGTTT is 0.202; for TAAACTGCGACACAGATCCCAC it is -0.61; for TTGTTGAGTCACTAGTAGCTGA it is -0.152.

The target in a further assay is ARHGAP30. Described as above. The conditions noted are these: shRNA.
In turn, TTATTCTGAGACATTGACCTTC displayed a sensor-assay potency score (higher = more potent) of 0.266.
On the same count and under the same terms, the figure for TTTGGCACAGTCAACCTCCAGG is -0.36.
The same measure, in the same setting: the result for TTAATCTGGATTTAAAAGGGAC reads -0.482.
Consider TGCACAGCTCTTTAGCACCTGG, for which the sensor-assay potency score (higher = more potent) was -0.978.
For TGAATCTTGCTACACATTGCAC, the sensor-assay potency score (higher = more potent) is -1.12.
The sequence TAGAGTTGGGCACTACAGCTGC showed a sensor-assay potency score (higher = more potent) of -0.34.
Regarding TAGGTCATCATAGGCACTCAGG, the sensor-assay potency score (higher = more potent) is -1.26.
As to TTGACCTTCACTAGAGTGGGAC, the sensor-assay potency score (higher = more potent) is -0.00464.
In turn, TTGTGTCGGAGACAAGTTCAGG came in with a sensor-assay potency score (higher = more potent) of -1.32.
TTGTTGGATTTATCCTCCCTGT: the sensor-assay potency score (higher = more potent) is -0.894.
Take TCTTGCTACACATTGCACTGGG: the sensor-assay potency score (higher = more potent) is 0.852.

The values are drawn from the OligoGym collection.
Further: reference of the scale not given here.
